# DT40 TDP1 no CPT: qHTS for Inhibitors of human tyrosyl-DNA phosphodiesterase 1 (TDP1): qHTS in cells in absence of CPT; DT40 Tdp1-/- hTDP1 cells, no CPT, ATP luminescence, 48 h; Potency, µM (doses to about 46.2 µM), for inactives: at the highest dose activity change, negative = growth inhibition, most hits filed as inhibitors; 15% of 420,000 active; AID 686978, 2013; further: potency means the concentration at half of the fitted maximal effect; on the % scale 0 is the no-effect control and ±100 the full control effect; nearly all actives have a fitted effect of over 55% in size
#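 Readout: luminescence from CellTiter-Glo after 30 min in the dark at RT. Cells: DT40 Tdp1-/- with stable hTDP1, 400/well. Exposure: compounds alone, ≥48 hr, 37 °C.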
# IL-1B inflam inh: inflammasome signaling inhibition, IL-1 beta readout; AID 743279; 4.7% of 360,000 active; THP-1 LPS/ATP IL-1B secretion, AlphaLISA, 16 h; stronger effect = lower value; activity change, % at 57.5 µM; in the data active means activity change below about -50%; inconclusive means mostly about -30% to -49%; further: on the % scale 0 is the no-effect control and ±100 the full control effect
#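 Secreted IL-1B measured by AlphaLISA bead assay after 16 h compound exposure of THP-1 cells; compounds (final up to 57.5 uM) added 1 h before LPS (250 ng/mL) and ATP (1.25 mM) stimulation; lower signal means less secretion.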
# ASM inhibitor: blocks human secretory acid sphingomyelinase; P17405; placental ASM, HMU-PC fluorogenic substrate, 60 min; Potency, µM (series often up to 57.5 µM), for the others: at the top dose activity change, negative = inhibition, usual class: inhibitors; 0.006% of 340,000 active; further: potency means the concentration at half of the fitted maximal effect
# Target sequence (P17405 47-631 limits assumed): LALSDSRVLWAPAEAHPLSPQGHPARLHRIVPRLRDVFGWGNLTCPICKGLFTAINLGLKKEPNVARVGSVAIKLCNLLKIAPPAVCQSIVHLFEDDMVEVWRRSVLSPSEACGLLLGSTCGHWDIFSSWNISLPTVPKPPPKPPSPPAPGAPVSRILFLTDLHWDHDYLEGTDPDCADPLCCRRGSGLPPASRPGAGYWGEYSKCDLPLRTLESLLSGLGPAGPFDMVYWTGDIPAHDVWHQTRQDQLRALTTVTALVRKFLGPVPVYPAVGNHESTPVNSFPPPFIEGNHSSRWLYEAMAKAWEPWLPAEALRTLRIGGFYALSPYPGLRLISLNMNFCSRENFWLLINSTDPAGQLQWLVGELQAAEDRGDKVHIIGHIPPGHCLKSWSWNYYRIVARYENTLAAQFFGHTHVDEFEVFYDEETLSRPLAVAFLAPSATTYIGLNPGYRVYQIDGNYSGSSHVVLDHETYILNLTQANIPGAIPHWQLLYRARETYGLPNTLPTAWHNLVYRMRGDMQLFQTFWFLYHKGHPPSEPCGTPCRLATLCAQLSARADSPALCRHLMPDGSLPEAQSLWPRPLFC
#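 Fluorescence read-out (Ex 386 nm, Em 447 nm) after stopping the reaction at pH 10. Enzyme: ASM from human placenta; substrate HMU-PC0, 9 uM final; 60 min, 37 °C. Compound preincubation 10 min, ambient temperature.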
# TGFb SMAD3 inh: blocks TGF-b signaling | HepG2 CAGA-GFP TGF-b/SMAD3 reporter, GFP fluorescence, 18 h; TGF-beta stimulated, 500 pg/mL final | Potency, µM (doses to about 46.1 µM), for the others: top-dose activity, negative = inhibition, actives largely listed as inhibitors | 1.2% of 410,000 active | AID 588855; further: potency means the concentration at half of the fitted maximal effect; on the % scale 0 is the no-effect control and ±100 the full control effect; nearly all actives have a fitted effect of over 65% in size
#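 Cell-based qHTS in HEPG2 carrying a CAGA-GFP Smad reporter; compounds added before 500 pg/mL final TGF-beta, 18 h incubation at 37 degrees C, GFP fluorescence quantified per cell by imaging cytometry.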
# HepG2 tox-1: counter-screen for TGF-b inhibitors: cytotoxicity in HepG2 cells. HepG2 CAGA-GFP viability, ATP luminescence, 18 h. Potency, µM (top dose mostly 46.1 µM), inactives show at the top dose activity change, negative = cytotoxicity, actives largely listed as cytotoxic. 0.76% of 410,000 active. AID 588856; further: potency means the concentration at half of the fitted maximal effect
#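 HepG2 CAGA-GFP cells (1000/well, DMEM with 1% FBS) received compound, then TGF-beta at 500 pg/mL final, and were incubated 18 hours at 37 degrees C. Viability was read by CellTiter-Glo luminescence. Media-only wells were set as complete cell-killing and DMSO as no toxicity.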
# TDP1 cell CPT: growth inhibition of DT40 Tdp1-/-;hTDP1 cells with camptothecin (screen for TDP1 inhibitors). chicken DT40 Tdp1-/-;hTDP1 cells + 20 nM CPT, ATP luminescence, 48 h. 12% of 420,000 active. Potency, µM (series often up to 46.2 µM), for the others: at the top dose activity change, negative = growth inhibition, usual class: inhibitors; further: potency means the concentration at half of the fitted maximal effect; on the % scale 0 is the no-effect control and ±100 the full control effect; nearly all actives have a fitted effect of over 55% in size
#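 Chicken DT40 Tdp1-/- cells complemented with human TDP1, 400 cells/well, exposed to compounds plus 20 nM camptothecin for at least 48 h at 37 C; viability read as ATP content by CellTiter-Glo luminescence.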
# TGFb confirm: confirmation of TGF-b signaling inhibitors in HepG2 reporter cells; shares compounds with TGFb SMAD3 inh; HepG2 CAGA-GFP TGF-b reporter, GFP fluorescence, 18 h; cells stimulated with TGF-beta, 500 pg/mL; Potency, µM (highest dose often 46.1 µM), without a hit: at the top dose activity, negative = inhibition, most hits filed as inhibitors; 63% of 1,600 active; further: potency means the concentration at half of the fitted maximal effect; on the % scale 0 is the no-effect control and ±100 the full control effect; nearly all actives have a fitted effect of over 65% in size
# HepG2 tox-2: HepG2 cytotoxicity, TGF-b inhibitor counterscreen | shares compounds with TGFb SMAD3 inh | HepG2 CAGA-GFP viability, ATP luminescence, 18 h; cells stimulated with TGF-beta, 500 pg/mL | Potency, µM (titrated, usually from 46.1 µM), without a hit: at the highest dose activity, negative = cytotoxicity, actives largely listed as inhibitors | 27% of 1,600 active; further: potency means the concentration at half of the fitted maximal effect; on the % scale 0 is the no-effect control and ±100 the full control effect; nearly all actives have a fitted effect of over 70% in size
# CCL64 TGFb inh: blocks TGF-b signaling in CCL64 reporter cells; shares compounds with TGFb SMAD3 inh; CCL64 CAGA-GFP reporter, TGF-b stimulated, GFP fluorescence, 18 h; Potency, µM (doses to about 46.1 µM), for inactives: at the highest dose activity, negative = inhibition, usual class: inhibitors; 41% of 1,600 active; AID 720536; further: potency means the concentration at half of the fitted maximal effect; nearly all actives have a fitted effect of over 65% in size
# TGFb COP inh: TGF-b inhibition validated with COP promoter; shares compounds with TGFb SMAD3 inh; HepG2 COP-GFP TGF-b reporter, GFP fluorescence, 18 h; cells stimulated by added recombinant TGF-beta; Potency, µM (highest dose often 46.1 µM), for inactives: top-dose activity, negative = inhibition, most hits filed as inhibitors; 3% of 1,600 active; AID 720537; further: potency means the concentration at half of the fitted maximal effect; nearly all actives have a fitted effect of over 70% in size
# * marks the source's active call; other numbers are inactive results; i = inactive; u = inconclusive; x = no result shown; ! = a repeat was not active; [ ] = remark or other dose. Only some compounds are listed: those with a hit (about 19% of all), similar ones and a draw of the others. Unless noted, the call rests on the fitted dose curve; in most records, active means well fitted curve in the direction sought with a large enough effect; inconclusive means small, poorly fitted or top-dose-only effect, or another doubt; inactive means no such curve, though single readings can be large; an effect the other way counts as inactive or inconclusive.
SMILES,DT40 TDP1 no CPT,IL-1B inflam inh,ASM inhibitor,TGFb SMAD3 inh,HepG2 tox-1,TDP1 cell CPT,TGFb confirm,HepG2 tox-2,CCL64 TGFb inh,TGFb COP inh
Cc1ccnc(NC(=O)CCCOc2cc(=O)n(C)c3ccccc23)c1,u,-76*!,-2%,2.2µM*,-1%,u,5.8µM*,4.1µM*,26µM*,22%
COc1ccc(NC(=O)c2c(Nc3ccccc3)sc(C(=O)c3ccc(F)cc3)c2N)cc1,2.1µM*,0,-17%,3.2µM*,-58%,2.3µM*,-22%,-27%,u,-1%
CCOC(=O)[C@@H]1[C@H]2COc3ccccc3[C@H]2N2C(=O)N(c3ccccc3)C(=O)[C@]12C,-16%,12,0%,-14%,-16%,-16%,x,x,x,x
CC(C)C[C@H]1CNC(=S)N1C[C@H]1CCCN1C[C@H](Cc1ccc(O)cc1)N1C[C@H](Cc2ccc(O)cc2)N(CCc2ccccc2)C1=S,u,u,x,10µM*,-40%,u,u,15µM*,4.6µM*,78%
CN(CCO)C(=O)c1cn(C2CCN(Cc3c(F)cccc3Cl)CC2)nn1,-9%,x,x,x,x,-16%[9.04 µM],x,x,x,x
CN1CCN(Cc2cc(COCc3ccccc3)c3cccnc3c2O)CC1,3.3µM*,-97*,4%,4.5µM*,-30%,3.3µM*,-18%,u,7.3µM*,5%
CC(=O)Nc1ncnc2c1c(-c1ccc(Cl)cc1)nn2C(C)(C)C,u,93,0%,3.5µM*,-37%,u,2.6µM*,u,u,u
CCN(C[C@H]1N[C@@](Cc2ccccc2)(C(=O)OC)[C@H]2C(=O)N(Cc3ccccc3)C(=O)[C@@H]12)C(=O)Nc1ccc(Cl)cc1,18µM*,-13,-12%,13µM*,-17%,u,7.3µM*,-28%,12µM*,25%
CCOc1ccc(S(=O)(=O)N2CCN(CC(O)COc3cccc([N+](=O)[O-])c3)CC2)cc1 (stereo not drawn),23µM*,u,0%,u,-28%,15µM*,u,-13%,u,19%
CC(C)c1ccc(CNc2ncccn2)cc1,-21%,-12,3%,-4%,14%,-16%,x,x,x,x
COc1ccc(/C(C)=N/NC(=O)OC(C)(C)C)cc1[N+](=O)[O-],0%,0,0%,1%,14%,9%,x,x,x,x
COc1ccc(CCCc2nnc(SCC(=O)Nc3ccc(C)cc3)o2)cc1,-15%,x,x,-2%,-13%,-16%,x,x,x,x
CCOc1ccc(CCN2C(=S)N([C@@H](Cc3ccc(O)cc3)CN3CCC[C@@H]3CN3C(=S)NC[C@@H]3Cc3ccccc3)C[C@@H]2Cc2ccc(O)cc2)cc1,4.1µM*,u,x,8.9µM*,-1%,3.7µM*,6.5µM*,u,5.8µM*,44%
CCN1C(=O)C(Cc2nc3ccccc3c(=O)n2-c2ccc(OC)cc2)c2ccccc21 (stereo not drawn),u,x,x,16%,-1%,u,x,x,x,x
CCN(C[C@H]1N[C@@](Cc2ccccc2)(C(=O)OC)[C@H]2C(=O)N(Cc3ccccc3)C(=O)[C@@H]12)C(=O)Nc1ccc(F)cc1,16µM*,u,-3%,13µM*,-6%,u,23µM*,-17%,u,-2%
O=C(c1ccc(CSc2nc3ccncc3[nH]2)cc1)N1CCN(c2cccc(Cl)c2)CC1,7.3µM*,u,-1%,7.9µM*,-45%,9.2µM*,16µM*,u,u,12%
CC(C)Sc1cc(N2CCCC2)nc(-c2ccc(F)cc2)n1,u,2,-10%,0%,-1%,6%,x,x,x,x
COc1ccc(CCNC(=O)COC(=O)c2ccccc2NCCO)cc1OC,-19%,12,i,-2%,-1%,3%,x,x,x,x
COc1ccc(/C=N/Nc2nn3cnnc3c3ccccc23)cc1,u,-12,10%,10%,-4%,13%,x,x,x,x
Cc1ccc(NC(=O)CN(C)C(=O)COC(=O)COc2cc(C)cc(C)c2)cc1,-16%,1,x,1%,-67%,-5%,x,x,x,x
Cc1ccc(-n2ncc3c(=O)n(CC(=O)N4CCN(c5ccccc5)CC4)cnc32)cc1,-23%,-1,3%,-12%,-34%,-24%,x,x,x,x
C(=C\c1ccccc1)/CN1CCN(C(CCc2ccccc2)c2nnnn2C2CCCC2)CC1 (stereo not drawn),u,u,x,11µM*,-3%,18µM*,21µM*,u,u,60%
CCc1nc2cc(C(=O)N[C@H]3CCCCNC3=O)cc(NC(=O)c3ccccc3OC)c2n1C,-14%,x,x,x,x,-15%,x,x,x,x
COc1ccc(C(=O)N(C)C2CCN(C)CC2)cc1S(=O)(=O)Nc1cc(Cl)ccc1Cl,-14%,0,1%,14%,24%,1%,x,x,x,x
O=C(CSc1ccc2ccccc2c1)Nn1cnnc1,1%,12,1%,0%,6%,-17%,x,x,x,x
C#C[C@]1(O)CC[C@H]2[C@@H]3CCC4=CC(=O)CC[C@@H]4[C@H]3CC[C@@]21C,u,12,-1%,13%,-10%,u,x,x,x,x
CCCNC(=O)C/C(C)=N/NC(=O)COc1ccc(C)cc1Br,-29%,18,1%,3%,-7%,1%,x,x,x,x
